# System: Vero E6 infected with SARS-CoV-2
# Assay: inhibition of SARS-CoV-2 cytopathic effect; higher = more antiviral protection, active = above 15
# Conditions: 1 nM; 48 h
row,Structure (SMILES),inhibition of SARS-CoV-2 cytopathic effect
1,CC(C)(C)c1ccc(-c2nc3c(N4CCN(Cc5ccc6nccnc6c5)CC4)cccc3[nH]2)cc1,1.45% (inactive)
2,COc1cc2c(Oc3ccc4[nH]c(C)cc4c3F)ccnc2cc1OCC1(N)CC1 [anlotinib],1.84% (inactive)
3,COc1cc2ncnc(Nc3ccc(F)c(Cl)c3)c2cc1OCCCN1CCOCC1 [gefitinib],-1.32% (inactive)
4,COc1cccc2c1C(=O)c1c(O)c3c(c(O)c1C2=O)C[C@@](O)(C(=O)CO)C[C@@H]3O[C@H]1C[C@H](N)[C@H](O[C@@H]2CCCCO2)[C@H](C)O1 [pirarubicin],-1.57% (inactive)
5,CCCCc1ccc(C(N)=O)nc1 [bupicomide],2.98% (inactive)
6,Cn1ncnc1[C@H]1c2n[nH]c(=O)c3cc(F)cc(c23)N[C@@H]1c1ccc(F)cc1 [talazoparib],0.71% (inactive)
7,CSc1ccc(C(=O)N[C@@H]2CCCC[C@@H]2NC(=O)CNC(=O)c2cc(C(F)(F)F)ccc2NC(=O)NC(C)C)cc1,4.3% (inactive)
8,NS(=O)(=O)c1ccc(NC(=O)Nc2ccc(F)cc2)cc1,1% (inactive)
9,CC(C(=O)O)c1ccc(C(=O)c2cccs2)cc1 (stereo unspecified) [suprofen],2.14% (inactive)
10,COC(=O)C1=C(C)NC(C)=C(C(=O)OCC(C)C)C1c1ccccc1[N+](=O)[O-] (stereo unspecified) [nisoldipine],-1.53% (inactive)
11,CN1C(=O)N(c2ccc(C#N)c(C(F)(F)F)c2)C(=O)[C@]1(CO)c1ccccc1 [GLPG0492-R-enantiomer],2.05% (inactive)

# Same assay, conditions: 8.33 nM; 48 h
row,Structure (SMILES),inhibition of SARS-CoV-2 cytopathic effect
1,Cc1cc(I)ccc1Nc1c(C(=O)NOCC2CC2)cc(F)c(F)c1F,5.24% (inactive)
2,CO[C@H]1C[C@H](O[C@H]2[C@H](C)O[C@@H](O[C@@H]3/C(C)=C/C[C@@H]4C[C@@H](C[C@]5(C=C[C@H](C)[C@@H](C6CCCCC6)O5)O4)OC(=O)[C@@H]4C=C(C)[C@@H](O)[C@H]5OC/C(=C\C=C\[C@@H]3C)[C@]54O)C[C@@H]2OC)O[C@@H](C)[C@@H]1O [doramectin],1.22% (inactive)
3,Cc1c(N)nc([C@H](CC(N)=O)NC[C@H](N)C(N)=O)nc1C(=O)N[C@H](C(=O)N[C@H](C)[C@@H](O)[C@H](C)C(=O)N[C@H](C(=O)NCCc1nc(-c2nc(C(=O)NCCC[S+](C)C)cs2)cs1)[C@@H](C)O)[C@@H](OC1OC(CO)C(O)C(O)C1OC1OC(CO)C(O)C(OC(N)=O)C1O)c1cnc[nH]1 (stereo partly specified) [bleomycin],-1.18% (inactive)
4,c1ccc2c(CC3=NCCN3)cccc2c1 [naphazoline],0.66% (inactive)
5,CC(C)(N)Cc1ccccc1 [phentermine],1.33% (inactive)
6,FC(F)(F)c1ccc(CNc2ccc(Cc3c[nH]c4ncc(Cl)cc34)cn2)cn1 [pexidartinib],3.65% (inactive)
7,COc1ccc(-c2oc3c(CC=C(C)C)c(O[C@@H]4O[C@H](CO)[C@@H](O)[C@H](O)[C@H]4O)cc(O)c3c(=O)c2O[C@@H]2O[C@@H](C)[C@H](O)[C@@H](O)[C@H]2O)cc1 [icariin],3.84% (inactive)
8,O=C(COc1ccc(Cl)cc1)N1CCN(Cc2ccc3c(c2)OCO3)CC1 [fipexide],0.95% (inactive)
9,O=C1CC[C@@H](C(=O)N2CSC[C@H]2C(=O)O)N1 [pidotimod],0.49% (inactive)
10,Cc1ccccc1-n1c(CF)nc2ccc(N)cc2c1=O [afloqualone],0.95% (inactive)
11,CN1c2cc3c(cc2N=C(c2ccc(C(=O)O)cc2)c2ccccc21)C(C)(C)CCC3(C)C,2.01% (inactive)
12,c1coc(CNc2ncnc3[nH]cnc23)c1 [kinetin],1.25% (inactive)
13,NC(=O)CC[C@H](N)C(=O)O [L-glutamine],2.45% (inactive)
14,COc1ccc(C(=O)/C(Cc2cc(OC)c(OC)c(OC)c2)=C(\C(=O)O)c2ccc3c(c2)OCO3)cc1,-0.48% (inactive)
15,C[S+](CC[C@H](N)C(=O)O)C[C@H]1O[C@@H](n2cnc3c(N)ncnc32)[C@H](O)[C@@H]1O (stereo partly specified) [ademetionine],-1.8% (inactive)
16,CCC[C@@]1(CCc2ccccc2)CC(O)=C([C@H](CC)c2cccc(NS(=O)(=O)c3ccc(C(F)(F)F)cn3)c2)C(=O)O1 [tipranavir],4.7% (inactive)
17,CC(C)(C)CC(C)(C)c1ccc(OCCOCC[N+](C)(C)Cc2ccccc2)cc1 [benzethonium],-10.6% (inactive)
18,CCC(C)SSc1ncc[nH]1 (stereo unspecified),-14.1% (inactive)
19,CCN1CCC[C@H]1CNC(=O)c1c(OC)ccc(Br)c1OC [remoxipride],2.05% (inactive)
20,CC(=C(CCOC(=O)C(C)C)SSC(CCOC(=O)C(C)C)=C(C)N(C=O)Cc1cnc(C)nc1N)N(C=O)Cc1cnc(C)nc1N (stereo in doubt) [sulbutiamine],2.05% (inactive)

row,Structure (SMILES),inhibition of SARS-CoV-2 cytopathic effect
1,O=C(Oc1cccc2cccnc12)c1ccccc1 [benzoxiquine],1.56% (inactive)
2,O=P(O)(NCCCl)NCCCl [palifosfamide],0.49% (inactive)
3,O=P(O)(O)CN(CCN(CP(=O)(O)O)CP(=O)(O)O)CP(=O)(O)O,0.56% (inactive)
4,Clc1ccc(COC(Cn2ccnc2)c2ccc(Cl)cc2Cl)c(Cl)c1 (stereo unspecified) [miconazole],0.22% (inactive)
5,CC(C)(O)CC(=O)NCCn1ccc2ncnc(Nc3ccc(Oc4cccc(C(F)(F)F)c4)c(Cl)c3)c21,7.81% (inactive)
6,CCOC(=O)[C@@H](N)Cc1ccc(-c2cc(O[C@H](c3ccc(Cl)cc3-n3ccc(C)n3)C(F)(F)F)nc(N)n2)cc1 [telotristat-ethyl],2.88% (inactive)
7,CC[C@@H](C(N)=O)N1CCCC1=O [levetiracetam],0.42% (inactive)
8,O=C1NC(c2ccccc2)(c2ccccc2)C(=O)N1COP(=O)(O)O [fosphenytoin],4.09% (inactive)
9,Cc1cc(-c2cc(OC(=O)c3ccccc3)ccc2Cl)cc2nnc(Nc3ccc(OCCN4CCCC4)cc3)nc12,2.55% (inactive)
10,CC(C)(C)c1ccc(-c2nc3c(N4CCN(Cc5ccc6nccnc6c5)CC4)cccc3[nH]2)cc1,1.91% (inactive)
11,COc1cc2c(Oc3ccc4[nH]c(C)cc4c3F)ccnc2cc1OCC1(N)CC1 [anlotinib],-1.41% (inactive)
12,COc1cc2ncnc(Nc3ccc(F)c(Cl)c3)c2cc1OCCCN1CCOCC1 [gefitinib],-0.45% (inactive)
13,COc1cccc2c1C(=O)c1c(O)c3c(c(O)c1C2=O)C[C@@](O)(C(=O)CO)C[C@@H]3O[C@H]1C[C@H](N)[C@H](O[C@@H]2CCCCO2)[C@H](C)O1 [pirarubicin],-0.32% (inactive)
14,CCCCc1ccc(C(N)=O)nc1 [bupicomide],0.4% (inactive)
15,Cn1ncnc1[C@H]1c2n[nH]c(=O)c3cc(F)cc(c23)N[C@@H]1c1ccc(F)cc1 [talazoparib],2.94% (inactive)
16,CSc1ccc(C(=O)N[C@@H]2CCCC[C@@H]2NC(=O)CNC(=O)c2cc(C(F)(F)F)ccc2NC(=O)NC(C)C)cc1,-0.79% (inactive)
17,NS(=O)(=O)c1ccc(NC(=O)Nc2ccc(F)cc2)cc1,-1.24% (inactive)
18,CC(C(=O)O)c1ccc(C(=O)c2cccs2)cc1 (stereo unspecified) [suprofen],0.24% (inactive)
19,COC(=O)C1=C(C)NC(C)=C(C(=O)OCC(C)C)C1c1ccccc1[N+](=O)[O-] (stereo unspecified) [nisoldipine],0.72% (inactive)
20,CN1C(=O)N(c2ccc(C#N)c(C(F)(F)F)c2)C(=O)[C@]1(CO)c1ccccc1 [GLPG0492-R-enantiomer],2.68% (inactive)
